This is a sample that favours compounds with a hit; in the whole collection about 12% have one here.
JMJD2A Tudor: JMJD2A Tudor domain (human) inhibition; 390,000 compounds, 4.4% hits; AlphaScreen JMJD2A-Tudor / H3K4me3 peptide binding; Potency, µM (top dose mostly 114 µM), for the others: top-dose activity change, negative = inhibition, most hits filed as inhibitors; O75164; note: % is set by controls: 0 for no effect and ±100 for the full control effect; nearly all actives have a fitted effect of over 50% in size
G9a block: blocks human histone lysine methyltransferase G9a. 350,000 compounds, 8.8% hits. AID 504332. G9a H3K9 monomethylation, AlphaScreen, 2 h. Potency, µM (titrated, usually from 102 µM), without a hit: top-dose activity, negative = inhibition, most hits filed as inhibitors; note: % is set by controls: 0 for no effect and ±100 for the full control effect; nearly all actives have a fitted effect of over 75% in size
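Quantitative HTS format: methyltransferase activity on a biotin-tagged H3K9 peptide is measured by AlphaScreen, using a rabbit anti-monomethyl-H3K9 antibody with streptavidin donor and anti-IgG acceptor beads. Final levels are 20 nM enzyme, 500 nM peptide, 20 uM SAM; 2 h RT.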
Sfp inh: Sfp phosphopantetheinyl transferase inhibition; Q9F4F7; Biochemical Sfp PPTase activity, qHTS; Potency, µM, inactives show largest response in the series, negative = inhibition, actives largely listed as inhibitors; 310,000 compounds, 3.5% hits; AID 1490;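 note: the enzyme is Sfp with the accession as filed and its product quenches rhodamine fluorescence; 0% = enzyme reaction without inhibitor and -100% = no enzyme wells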
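Reaction rates are the 30-min fluorescence difference (ex 525, em 598 nm) in wells containing 15 nM Sfp, 5 uM rhodamine-CoA and 12.5 uM BHQ-2-YbbR at pH 7.6 with 10 mM MgCl2.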
HP1b binding inh: blocks HP1-beta chromodomain binding to methylated histone tails. P83916. AlphaScreen HP1-beta / biotin-H3K9me3 peptide binding. Potency, µM (titrated, usually from 114 µM), without a hit: top-dose activity change, negative = inhibition, hits mostly inhibitors. 390,000 compounds, 0.56% hits. AID 540317; note: nearly all actives have a fitted effect of over 70% in size
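HP1-beta protein (50 nM final) preincubated 30 min at room temperature with biotinylated H3(1-18)K9me3 peptide (50 nM) in PBS pH 7.4, 0.01% Tween-20, then compound added for 30 min. AlphaScreen streptavidin donor/nickel chelate acceptor beads (10 ug/mL final), 30 min dark, luminescence read.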
BAZ2B inh: blocks human BAZ2B; AlphaScreen BAZ2B-H3K14Ac peptide displacement; Potency, µM (doses to about 114 µM), inactives show at the highest dose activity change, negative = inhibition, actives largely listed as inhibitors; 360,000 compounds, 4.4% hits; note: % is set by controls: 0 for no effect and ±100 for the full control effect; nearly all actives have a fitted effect of over 60% in size
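BAZ2B 50 nM plus b-H3(5-23)K14Ac 50 nM, PBS pH 7.4/0.01% Tween-20, 30 min RT; compound added (max 110 uM), 30 min RT; streptavidin donor/Ni-chelate acceptor beads 10 ug/mL final, 20 min dark; AlphaScreen read.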
L3MBTL1 inh: inhibitors of human L3MBTL1; Q9Y468; AlphaScreen L3MBTL1–H3K9me1 peptide binding; Potency, µM (doses to about 57.1 µM), for the others: at the top dose activity, negative = inhibition, most hits filed as inhibitors; 230,000 compounds, 0.66% hits; AID 485360; note: % is set by controls: 0 for no effect and ±100 for the full control effect; nearly all actives have a fitted effect of over 60% in size
Target sequence (Q9Y468 whole entry, looked up): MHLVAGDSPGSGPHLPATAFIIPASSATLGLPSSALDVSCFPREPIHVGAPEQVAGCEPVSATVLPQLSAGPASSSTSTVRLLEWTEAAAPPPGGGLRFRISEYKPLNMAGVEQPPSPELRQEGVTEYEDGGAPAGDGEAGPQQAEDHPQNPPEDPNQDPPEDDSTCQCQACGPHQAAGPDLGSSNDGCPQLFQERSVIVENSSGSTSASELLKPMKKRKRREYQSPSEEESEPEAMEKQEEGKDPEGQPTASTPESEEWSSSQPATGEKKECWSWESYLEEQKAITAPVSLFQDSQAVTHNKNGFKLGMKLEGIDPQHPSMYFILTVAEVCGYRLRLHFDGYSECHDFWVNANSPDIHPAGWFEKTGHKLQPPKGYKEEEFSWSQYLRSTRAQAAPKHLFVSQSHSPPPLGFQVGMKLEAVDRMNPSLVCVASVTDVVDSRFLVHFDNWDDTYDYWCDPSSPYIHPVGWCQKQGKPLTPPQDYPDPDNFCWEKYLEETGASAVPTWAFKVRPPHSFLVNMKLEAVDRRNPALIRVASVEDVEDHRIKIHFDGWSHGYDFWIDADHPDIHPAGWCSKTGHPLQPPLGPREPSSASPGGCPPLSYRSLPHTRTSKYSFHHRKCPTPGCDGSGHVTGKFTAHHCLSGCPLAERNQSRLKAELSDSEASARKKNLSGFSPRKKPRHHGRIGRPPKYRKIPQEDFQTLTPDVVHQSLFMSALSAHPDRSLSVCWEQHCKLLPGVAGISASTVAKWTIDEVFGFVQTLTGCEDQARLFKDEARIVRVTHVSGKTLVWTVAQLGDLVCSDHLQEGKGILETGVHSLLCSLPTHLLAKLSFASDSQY
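AlphaScreen proximity signal between nickel-chelate acceptor and streptavidin donor beads (final 10 ug/mL) reports binding of 50 nM L3MBTL1 to 75 nM biotin-H3 K9me1 peptide; complex incubated with compounds 30 min at room temperature; cefsulodin titration as control.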
Numbers without * were called inactive; ? = inconclusive; . = not tested or not shown; ! = not confirmed by another sample; [ ] = dose if it differs, or a comment. Calls come from the whole dose curve; as a rule, active = well fitted curve in the direction sought with a large enough effect; inconclusive = small, poorly fitted or top-dose-only effect, or another doubt; inactive = no such curve, though single readings can be large; an effect the other way counts as inactive or inconclusive. Potency is the fitted concentration of half-maximal effect.

SMILES	JMJD2A Tudor	G9a block	Sfp inh	HP1b binding inh	BAZ2B inh	L3MBTL1 inh
CCC(C)c1ccc(OCCn2ccnc2)cc1 (stereo not drawn)	20µM*	?	-6.3%	-37.1%	50.1µM*	-14.2%
Cn1c(N)c(C(=O)COC(=O)/C=C/c2ccccc2)c(=O)n(C)c1=O	-11.6%	.	.	26.3%	.	-3.4%
CN(C(=O)C=Cc1ccco1)c1ccccc1	-16.0%	.	.	15.3%	.	.
NC(=O)c1nsc(C(=O)N(c2ccccc2)C(C(=O)NCC2CCCO2)c2cccs2)c1N (stereo not drawn)	-6.4%	-9.2%	12.5%	12.4%	-4.9%	2.0%
COCCn1c(C)cc(C2=NNC(=Nc3ccc(OC)cc3)SC2)c1C	?	7.5%[12.7 µM]	50.1µM*	-30.6%	-38.8%	-1.0%
COC(=O)c1ccc(CSc2nc3ccccc3s2)o1	47.2%	3.0%[59 µM]	-11.6%	81.2%	69.1%	28.2%
Cc1ccc2c(C)c(C(=O)N3CCN(Cc4ccc5c(c4)OCO5)CC3)oc2c1C	-33.3%	50.1µM*	79.4µM*	0.3%	?	.
CN(CCc1ccccn1)C(=O)Nc1ccc(Cl)cc1	5.3%	10.5%[59 µM]	14.6%	16.9%	-17.1%	.
N#CC1=C(N)Nc2ncnn2C1c1ccccc1 (stereo not drawn)	.	21.8%[59 µM]	13.4%	.	4.7%	6.5%
O=C(CN1C(=O)c2ccccc2S1(=O)=O)Nc1ccon1	0.7%	-1.0%	.	31.4%	21.8%	-3.3%
COc1ccc(-n2c(=S)[nH]c3cc(C(=O)NCc4ccccc4)ccc3c2=O)c(OC)c1	-9.5%	22.4µM*	29.8%	27.6%	0.0%	.
COc1cc(/C=C(\C#N)C(=O)c2c(C)[nH]c3ccccc23)cc(OC)c1OC	28.2µM*	44.7µM*	-15.7%	?	-13.4%	-6.0%
CSc1ccc(C(=O)N2CCC(n3nccc3NC(=O)C3CC3)CC2)cc1	-8.3%	.	1.8%	24.7%	-2.7%	.
O=C(CSc1ccccc1C(=O)N1CCN(c2ccc([N+](=O)[O-])cc2)CC1)N1CCCC1	-27.4%	.	.	11.2%	.	-3.9%
CCn1c(SCC(N)=O)nnc1-c1cc2c(C)nn(-c3ccccc3)c2s1	-15.3%	44.7µM*	14.9%	34.1%	9.1%	-1.7%
COc1ccc(C(C(=O)NC2CCCC2)N(C(=O)c2snc(C(N)=O)c2N)c2cccc(O)c2)cc1 (stereo not drawn)	?	70.8µM*	-8.4%	-25.9%	?	.
Cc1ccc2nc(-c3cccnc3)oc2c1	-14.2%[57.1 µM]	49.3%[12.7 µM]	10.2%	23.1%	7.9%	-0.4%
N#Cc1ccccc1NC(=S)NC(=O)c1cccnc1	-8.2%	.	50.1µM*	-8.4%	-11.9%	.
COc1ccc(CN2CCCC(C(=O)N3CCCCC3)C2)c(OC)c1 (stereo not drawn)	?	.	-18.2%	-12.9%	-26.7%	-4.3%
CN(C(Cc1ccc(OS(=O)(=O)c2cccc3cnccc23)cc1)C(=O)N1CCN(c2ccccc2)CC1)S(=O)(=O)c1cccc2cnccc12 (stereo not drawn)	.	15.8µM*!	8.0%	.	.	.
O=C(CN1CCN(c2ccccc2O)CC1)NC(=O)NCc1ccco1	-28.5%	0.0%[59 µM]	6.4%	11.9%	-11.0%	-11.7%
CC(C)CCCC(C)C1CCC2C3CC=C4CC(=O)CC[C@@]4(C)C3CC[C@@]12C (stereo partly drawn)	.	.	5.3%	.	.	.
COc1cc2c(cc1OC)-c1cc(NCc3ccccn3)nc(=O)n1CC2	-24.0%[11.4 µM]	.	20.0%	10.0%	28.2µM*	?
Cc1ccc(NS(=O)(=O)c2ccc3c(ccn3C)c2)cc1C	-17.0%	.	.	.	.	.
Cc1cc2occ(CC(=O)N(C)CC(=O)Nc3c(C)cccc3C)c2cc1C	-8.3%	39.8µM*	.	4.7%	1.5%	-1.3%
SMILES	JMJD2A Tudor	G9a block	Sfp inh	HP1b binding inh	BAZ2B inh	L3MBTL1 inh
CCOC(=O)c1c(N)sc2c1CCS(=O)(=O)C2	?	8.91µM*	56.2µM*	?	-4.3%	-1.7%
C/C(=N\NC(=O)c1cccc(N/N=C(\C)c2ccccc2)c1)c1ccccc1	-28.0%	2.82µM*	12.3%	-6.5%	-24.4%	-9.2%
CSS(=O)(=O)c1cccc2cccnc12	3.16µM*	0.282µM*	20µM*	2.9%	14.1µM*	-8.3%
O=C(NCc1ccccc1)c1ccc(NC(=O)c2ccco2)cc1	-2.1%	66.7%	7.4%	43.2%	-25.8%	.
CC1CCc2c(C(=O)Nc3ccc(OC(F)(F)F)cc3)csc2C1 (stereo not drawn)	-12.5%	26.2%[59 µM]	2.2%	15.2%	-1.9%	10.2%
Cc1cc(C)c(NC(=O)CCCSc2nnc(N)s2)c(C)c1	-6.8%	50.1µM*	13.8%	37.9%	-29.5%	1.8%
Cc1ccc(CNC(=O)c2ccccc2NC(=O)c2nsc3ccccc23)cc1	-6.8%	5.4%[59 µM]	.	20.7%[57 µM]	0.5%	.
Nc1ccc(S(=O)(=O)NN=Cc2ccccc2[N+](=O)[O-])cc1	-12.6%	.	.	42.5%	.	.
CC(C)C[C@@H](CC(=O)N[C@@H](CCC(=O)O)CC(=O)O)NC(=O)[C@@H]1CCCC[C@H]1NC(=O)C[C@H](CCCN)NC(=O)C[C@H](Cc1ccccc1)NC(=O)[C@@H]1CNCC[C@H]1N	.	.	-9.0%	.	.	.
Cc1ccccc1NC(=S)NNC(=O)c1cccnc1	22.4µM*	1.78µM*	-8.4%	-2.9%	-1.5%	2.9%
COc1cc(C(=S)N2CCOCC2)ccc1OC(=O)c1cccc(C)c1	?	22.4µM*	79.4µM*	-18.0%	?	-10.1%
COc1cc(S(=O)(=O)N2CCN(Cc3ccc4c(c3)OCO4)CC2)ccc1NC(C)=O	.	.	.	.	.	8.8%
CN(C(=O)CSc1nnc2ccccn12)c1c(N)n(Cc2ccccc2)c(=O)[nH]c1=O	-13.6%	35.5µM*	-17.5%	?	-0.7%	6.4%
Cc1ccc(-c2nc3ncccc3o2)cc1NC(=O)COc1ccc(C(C)C)cc1	-17.3%	14.1µM*	.	32.3%	-6.1%	.
NS(=O)(=O)c1cccc(NC(=S)NC(=O)c2cccc([N+](=O)[O-])c2)c1	-20.4%	.	50.1µM*	?	-10.2%	6.4%
CCN(CC)C(=O)Cn1c(=O)n(CC2CCC(C(=O)NC)CC2)c(=O)c2sccc21 (stereo not drawn)	0.7%	28.7%[59 µM]	.	125.2%	21.7%	.
Cc1ccc(S(=O)(=O)NNC(=O)c2ccc(O)cc2)cc1	2.0%	?	?	21.9%	-18.0%	-3.6%
Cc1cc(=O)[nH]c(N/N=C/c2c(C)nn(-c3ccccc3)c2C)n1	-11.0%	25.1µM*	-19.8%	16.1%	-23.2%	0.1%
c1ccc2c(c1)ncn2CCCCOc1ccc2c(c1)CCC2	2.82µM*	8.91µM*	31.6µM*	70.8µM*	28.2µM*	.
O=C1CC(c2ccccc2C(F)(F)F)c2c(c3ccccc3[nH]c2=O)O1 (stereo not drawn)	-4.9%	-1.9%[59 µM]	.	38.9%	-13.0%	.
